An excerpt weighted towards active compounds, which were near 0.44% of everything screened.
YopH PTP inh: inhibitors of Yersinia enterocolitica YopH tyrosine phosphatase; fluorescence Ex485/Em525; inhibition, % (no concentration beside the values); 140,000 compounds, 0.16% hits; AID 898; in the data active = inhibition above about 50%
RmlC RmlD mix: mixture blocks RmlC and RmlD coupled enzyme activity | RmlC/RmlD coupled enzyme inhibition, 384-well mixture HTS | inhibition, % at 5.5 µM | 110,000 compounds, 0.39% hits | AID 1532; in the data active = inhibition above about 30%, passing the limit was not always enough
Numbers stand for hits; i = inactive; nt = not tested or not shown.

SMILES	YopH PTP inh	RmlC RmlD mix
COc1cccc(/C=N/NC(=O)CC2C(=O)NN=C2C)c1OC (stereo not given)	i	i
CCOC(=O)c1sc(NC(=O)CSc2nc3c(cc2C#N)CCCCC3)c(C#N)c1C	i	i
CC1CCCCN1C(=O)Cn1cc(/C=C2/C(=O)Nc3ccccc32)c2ccccc21 (stereo not given)	i	i
CCN(CC)c1ccc2cc(-c3nc4ccccc4n3C)c(=O)oc2c1	i	i
Cc1nc(SCC(=O)CC(=O)OC(C)C)c(C#N)c(C)c1C	i	i
O=c1c2sccc2nc(SCc2ccc([N+](=O)[O-])cc2)n1Cc1ccccn1	i	nt
CN(C)Cc1c(O)ccc2oc(Cc3ccccc3)cc12	i	i
CCCCCCOC(=O)Cc1c(C)nc(-c2ccccc2)[nH]c1=O	i	i
CCC1=C[C@H]2CN(C1)Cc1c([nH]c3ccccc13)[C@@](C(=O)OC)(c1cc3c(cc1OC)N(C)[C@H]1[C@@](O)(C(=O)OC)[C@H](OC(C)=O)[C@]4(CC)C=CCN5CC[C@]31[C@@H]54)C2	nt	i
COc1ccc(OC)c2[nH]c(C(=O)O)cc12	i	i
CCCn1c(NCc2c[nH]c3ccccc23)nc2ccccc21	i	i
O=C1CCC(=O)N1CC(=O)N1c2ccccc2Sc2ccccc21	53.5	i
CC(=O)c1cc2c(O)c(O)ccc2o1	i	i
CC(C)OC(=O)CC(=O)CSc1nc2c(cc1C#N)CCC2	i	97.2
Nc1cnc(Br)cc1Br	i	nt
Cc1cccc2c(=O)c(C(=O)NCCCN3CCOCC3)c[nH]c12	i	i
CCOC(=O)N1CCN(C(=O)Cn2c(C)cc3ccccc3c2=O)CC1	55	i
O=C(Nc1ccc(Cl)cc1)Nc1nnc(CSCc2ccc(Cl)cc2)s1	i	nt
Cc1nc2c(sc3nc4c(cc32)COC(C)(C)C4)c(=O)n1Cc1ccccc1	i	i
COc1ccc(C(=O)NCC2CCCO2)cc1 (stereo not given)	i	nt
NS(=O)(=O)c1cccnc1Nc1c(Cl)cccc1Cl	i	i
COc1ccc(Cc2nccc3cc(OC)c(OC)cc23)cc1OC	66.8	i
N[C@@H](C(=O)N[C@@H]1C(=O)N2C(C(=O)O)=C(Cl)CS[C@H]12)c1ccccc1	97	i
Cc1cc(C)n(CC(=O)N2c3ccccc3Sc3ccccc32)n1	i	i
COCCSc1ccccc1C(=O)N1CCOCC1	i	i
SMILES	YopH PTP inh	RmlC RmlD mix
CC(NC(=O)Cn1ncc(Cl)c(Cl)c1=O)C12CC3CC(CC(C3)C1)C2 (stereo not given)	i	nt
CCOC(=O)c1cc2c(=O)n3ccccc3nc2n(Cc2ccccc2)c1=N	i	30.7
Cc1c(CCC(=O)O)c(=O)oc2cc3occ(-c4ccc(F)cc4)c3cc12	i	i
Nc1ccc(Nc2ccccc2N)cc1	51.0	i
O=C(c1ccco1)[C@@H]1[C@@H]2C(=O)N(c3ccc(Br)cc3)C(=O)[C@@H]2C2c3ccccc3C=CN21 (stereo not given in full)	88.0	i
N#Cc1cnn2c(-c3ccccc3)ccnc12	i	i
CC(C)CC(NC(=O)C(COC(C)(C)C)NC(=O)C(Cc1ccc(O)cc1)NC(=O)C(CO)NC(=O)C(Cc1c[nH]c2ccccc12)NC(=O)C(Cc1cnc[nH]1)NC(=O)C1CCC(=O)N1)C(=O)N[C@@H](CCCN=C(N)N)C(=O)N1CCCC1C(=O)NNC(N)=O (stereo not given in full)	nt	i
CCO/C=C1/C(=O)N(Cc2ccccc2)C(=O)c2ccccc21	101.4	nt
COc1ccccc1-c1c(C)nn2c(N3CCCCCC3)cc(C)nc12	81	i
COc1cccc(OCCc2c(C)n[nH]c2C)c1	i	i
COc1ccccc1N1C(C)=CC(=C(C#N)c2nc3ccccc3s2)C=C1C	70.0	nt
CCOc1cc(-c2nc3ccccn3c2NCC2CCCO2)ccc1O (stereo not given)	i	i
COc1ccc2c(c1OC)C(=O)OC2C1c2c(cc3c(c2OC)OCO3)CCN1C (stereo not given)	i	i
O=C1Cc2ccccc2C(=O)N1Cc1ccccc1	82.5	i
Cc1[nH]n(-c2ccccc2)c(=O)c1C(C[N+](=O)[O-])c1ccc(Cl)cc1 (stereo not given)	75.6	nt
Cc1cccc(C2(c3cccc(C)c3)CC2C(=O)Nc2ccc([N+](=O)[O-])cc2O)c1 (stereo not given)	i	nt
O=C(NCCc1ccccn1)c1cc(-c2ccccc2Cl)nc2ccccc12	i	nt
C=CCOC(=O)C1=C(C)NC(SCC(=O)N(CC)CC)=C(C#N)C1c1ccccc1 (stereo not given)	i	nt
O=C(Nc1ccc2c(c1)nc1n2CCN(Cc2ccccc2)C1)NC1CCCCC1	i	i
Cn1c(N/N=C/c2cc3ccccc3nc2Cl)nc2ccccc21	i	nt
Cc1nc2ccccc2c(=O)n1NC(=O)c1c(O)c2c(n(CC(C)C)c1=O)CCCC2	83.6	i
CN(C)c1ccc(C2CC(c3ccccc3)=Nc3nc(-c4ccccc4)cn32)cc1 (stereo not given)	i	nt
COc1ccc(CCN2C(=O)c3ccncc3C2=O)cc1OC	51.5	i
COc1ccc(-c2nnc(NC(=O)C3CCCO3)s2)cc1 (stereo not given)	i	i
COC(=O)c1ccc2c(c1)C(C)(C)C(/C=C/c1ccc(O)cc1)=[N+]2C	i	i
SMILES	YopH PTP inh	RmlC RmlD mix
COc1ccc(-c2cc(C(=O)OC3CCOC3=O)c3ccccc3n2)cc1 (stereo not given)	i	i
CC(C)(C)NC(=O)c1oc2ccccc2c1COc1ccccc1	i	nt
O=C1NCCCC2c3cc(O)c4ccccc4c3OC12N1CCCCC1 (stereo not given)	74.5	i
O=C1c2ccccc2C(=O)c2c1cccc2N1CCOCC1	i	nt
O=C1CCCC2=C1C1(O)C(=O)c3ccccc3C1(O)O2 (stereo not given)	98.8	i
CNC(=O)c1cc2c(=O)n3cccc(C)c3nc2n(C(C)C)c1=N	i	89.2
O=c1oc2c(CN3CCOCC3)c(O)c(Cl)cc2c2c1CCCC2	i	i
COC(=O)C1=C(C(=O)OC)[C@@H]2N(Cc3ccccc3)c3ccccc3[C@@]23C[C@@H](C(=O)OC)N=C3N1	nt	i
COCCNC(=O)c1c(N)n(CCCn2ccnc2)c2nc3ccccc3nc12	i	124
N#CC1=C(N)OC2=C(C(=O)CCC2)[C@]12C(=O)N(CC(N)=O)c1ccccc12	i	i
COCCNC(=O)C(OC(=O)c1cc2oc(C)cc2n1C)C(C)C (stereo not given)	i	i
COc1ccc(NC(=O)/C(=C\c2cccnc2)NC(=O)c2cccs2)cc1	i	nt
CC1CC(C)CN(S(=O)(=O)c2ccccc2[N+](=O)[O-])C1 (stereo not given)	i	nt
CCOCCCn1c(=NC(C)=O)c(C(=O)OCC)cc2c(=O)n3ccccc3nc21	i	67.1
CN(C(=O)NC(=O)C1=C(N2CCOCC2)/C(=C/c2ccccc2)CC1)S(C)(=O)=O	i	135
COCCNc1cc(C)nc2c3c(C)cc(C)nc3nn12	i	58.1
Cc1cccc(C(=O)N(C)c2nnc(-c3ccncc3)s2)c1	i	i
COc1ccccc1C1CC(=O)NC(C)=C1C(=O)OCC(C)C (stereo not given)	i	i
CCN(C(=O)c1coc(=O)c(Br)c1)c1ccc2c(c1)OCO2	i	123.8
Cc1csc(N2CCc3ccccc32)n1	53.8	i
Cc1cccc(OCCCCc2c(C)n[nH]c2C)c1	70.2	i
CCOC(=O)CSc1nc2ccccc2n1CC(=O)N(C(C)C)C(C)C	i	i
O=C1C2C3C=CC(C4CC34)C2C(=O)N1/N=C/c1cccs1 (stereo not given)	i	nt
C=Cc1c(C)c2cc3[nH]c(cc4nc(cc5nc(cc1[nH]2)C(C)=C5CCC(=O)O)C(CCC(=O)O)=C4C)c(C)c3C=C	nt	42.9
CCN(CC)c1ccc(/C=N/Nc2cccc(C)c2)c(O)c1	58.4	nt
COc1ccc(C(O)C(CC(=O)NCCCOC(C)C)C(=O)NCCCOC(C)C)cc1OC (stereo not given)	i	nt
